# PRMT1 FP inh: inhibitors of human PRMT1 | Q99873 | recombinant PRMT1, activity-based probe fluorescence polarization | inhibition, % at 2.79 µM | 370,000 compounds, 1.3% hits;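 active = inhibition above about 21% made by adding two undisclosed values, limit read from the data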
# TCR-CD3 inh: inhibitors of human TCR-CD3 interaction; TAMRA-labeled TCR probe fluorescence, biochemical; inhibition, % at 9.4 µM; 360,000 compounds, 0.37% hits; AID 651800; in the data active = inhibition above about 19%;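 also: recombinant mutant TCR 2C K166C tagged with TAMRA read by polarization; 0% = receptor in buffer alone and 100% = receptor with positive control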
# Fam108B inh: blocks mouse Fam108B hydrolase in RBBP9 counter-screen; 300,000 compounds, 0.33% hits; recombinant Fam108B, FP-Rh probe fluorescence polarization; inhibition, % at 9.51 µM;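 active = inhibition above the screen mean inhibition plus 3 SD, computed separately per campaign, cut at about 18% in these data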;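 also: inhibitors lower polarization as less probe binds the enzyme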
# PME-1 primary: PME-1 (human) inhibition. 320,000 compounds, 0.53% hits. Q9Y570. recombinant PME-1, FP-Rh probe fluorescence polarization. inhibition, % at 5.9 µM;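 active = inhibition above the campaign mean of all compounds plus 3 SD, cut at about 26% in these data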;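 also: competitive labeling of PME-1 active site by serine hydrolase directed probe; 0% = PME-1 with DMSO and 100% = wells lacking PME-1 enzyme; inhibitors block probe labeling so polarization falls and inhibition rises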
# SIAE primary: human SIAE inhibition, primary screen. SIAE FP-Rh probe binding, fluorescence polarization. inhibition, % at 9.66 µM. 370,000 compounds, 0.69% hits;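 active = inhibition above a cutoff: mean of compounds within the control limits plus 3 SD of those, cut at about 17% in these data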;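 also: 0% = plate median of compound wells and 100% = probe without SIAE protein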
# PAD4 FP inh: PAD4 (human) enzyme inhibition; AID 485272; 330,000 compounds, 0.41% hits; Q9UM07; inhibition, % at 6.36 µM; recombinant PAD4, RCA probe fluorescence polarization;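 active = percent inhibition above a cutoff equal to the mean of all tested compounds plus 3 SD, cut at about 15% in these data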;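 also: 0% = PAD4 with RCA probe and DMSO and 100% = probe without PAD4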
# Target sequence (Q9UM07 whole entry, looked up): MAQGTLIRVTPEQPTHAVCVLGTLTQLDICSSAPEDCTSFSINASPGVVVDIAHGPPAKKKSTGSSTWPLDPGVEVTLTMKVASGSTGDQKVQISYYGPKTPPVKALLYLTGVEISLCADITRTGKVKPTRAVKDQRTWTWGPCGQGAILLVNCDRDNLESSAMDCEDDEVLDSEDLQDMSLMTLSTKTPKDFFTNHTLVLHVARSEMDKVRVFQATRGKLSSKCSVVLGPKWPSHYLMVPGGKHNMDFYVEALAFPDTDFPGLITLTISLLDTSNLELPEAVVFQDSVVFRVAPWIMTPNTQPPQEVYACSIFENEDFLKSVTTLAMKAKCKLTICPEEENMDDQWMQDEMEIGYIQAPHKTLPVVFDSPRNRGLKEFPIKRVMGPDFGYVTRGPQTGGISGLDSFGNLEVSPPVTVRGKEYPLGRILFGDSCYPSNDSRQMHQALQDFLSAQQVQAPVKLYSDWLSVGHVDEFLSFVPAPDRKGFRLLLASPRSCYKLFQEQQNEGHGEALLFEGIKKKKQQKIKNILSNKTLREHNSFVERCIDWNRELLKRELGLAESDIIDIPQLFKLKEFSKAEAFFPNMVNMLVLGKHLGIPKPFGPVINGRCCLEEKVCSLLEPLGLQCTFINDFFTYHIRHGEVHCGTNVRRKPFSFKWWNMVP
# PAD4 confirm: PAD4 (human) inhibition, confirmed; shares compounds with PAD4 FP inh; inhibition, % at 6.36 µM; recombinant PAD4, RCA probe fluorescence polarization; 1,200 compounds, 28% hits;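 active = mean inhibition across replicates above the hit cutoff set by the earlier primary screen, cut at about 15% in these data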;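 also: inhibitors block active-site labeling by the probe so polarization falls; 0% = PAD4 with probe and DMSO and 100% = probe without PAD4 enzyme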
# Starred values were filed as active, the others as inactive; · = no result given. This is a sample that favours compounds with a hit; in the whole collection about 2.6% have one here.
SMILES,PRMT1 FP inh,TCR-CD3 inh,Fam108B inh,PME-1 primary,SIAE primary,PAD4 FP inh,PAD4 confirm
Cc1[nH][nH]c(=O)c1C(c1ccc(-c2ccccc2C(=O)O)o1)c1c(C)[nH][nH]c1=O,9.8,-5.3,1.2,-5.4,0.5,51.2*,-6.1
CCOC(=O)[C@]12CCCC3=C1N(CCC3)C(=O)[C@@H](CC(=O)N1CCN(C(=O)c3ccco3)CC1)C2,-0.1,·,·,·,0.0,·,·
Cc1[nH]n(-c2ccccc2)c(=O)c1C(c1ccc(C(=O)O)cc1)c1c(C)[nH]n(-c2ccccc2)c1=O,1.5,0.9,4.2,4.2,3.2,72.9*,13.4
Cc1cc(C)nc(SCC(=O)NC2=NN=C(c3ccc(Br)cc3)CS2)n1,13.5,8.3,-2.3,4.3,0.2,37.6*,21.0*
O=C1C(=O)N(c2ccc(O)cc2)C(c2ccccc2[N+](=O)[O-])/C1=C(\O)c1ccccc1 (stereo not given),7.3,-7.0,-1.9,2.8,3.4,23.6*,1.8
O=C(O)c1ccccc1SSc1ccccc1C(=O)O,8.1,2.7,1.1,-0.4,1.9,45.2*,38.0*
COc1ccc(N(C)S(=O)(=O)c2cccc(C(=O)OCC(=O)N3CC(C)CC(C)C3)c2)cc1 (stereo not given),-0.2,-2.9,·,·,-1.7,17.1*,2.9
CCCC(=O)N1CCC(C(=O)NC2CCCc3ccccc32)CC1 (stereo not given),-1.7,·,·,·,6.2,·,·
CCC(Sc1nc(C)cc(C)n1)C(=O)NC1=NN=C(c2ccc(C)cc2)CS1 (stereo not given),49.1*,1.4,-0.6,0.0,-21.0,66.1*,55.4*
COc1ccc(CN2C(NC(=O)OCc3ccccc3)=NC3=CC(C)(C)n4c(=O)n(-c5ccccc5)c(=O)n4C32)c(OC)c1 (stereo not given),0.4,·,·,·,2.9,·,·
COc1ccc(C(=O)Nc2ccc(S(=O)(=O)Nc3cc(C)nc(C)n3)cc2)c(OC)c1,21.2*,-8.8,-2.0,-2.7,-9.1,30.8*,21.4*
Cn1nnnc1SCC(=O)N1CCN(S(=O)(=O)c2ccc(Cl)cc2)CC1,1.0,1.9,3.5,0.2,-1.5,17.0*,-4.3
COc1ccc(S(=O)(=O)Nc2c(NC3CCCCC3)c3ccccc3oc2=O)cc1Cl,-0.9,1.4,-8.8,-3.6,9.7,-4.2,·
Cc1ccccc1N(C)C(=O)CN1CCN(c2nc(-c3ccccc3)cs2)CC1,1.6,·,·,·,6.8,·,·
CC(=O)N(C1=C(N2CCOCC2)C(=O)c2ccccc2C1=O)c1ccc(C(=O)O)cc1,-1.0,2.5,0.7,6.7,1.0,16.6*,-6.2
CCOc1ccc2c(O)csc2c1,41.1*,4.8,-5.1,-5.2,-1.9,24.4*,19.8*
Cc1oc2c(C)c(O)ccc2c(=O)c1-c1ccc2ccccc2n1,1.4,-1.4,1.2,-3.8,3.5,83.6*,-5.7
Cc1cccc(C)c1-n1nnnc1C1(C)Cn2nccc2C(=O)N1Cc1ccc(F)cc1 (stereo not given),2.0,·,·,·,-3.7,·,·
C[C@@H]1COc2cc(Br)ccc2S(=O)(=O)N1Cc1cn(Cc2ccc(F)cc2)nn1,-0.3,·,·,·,2.2,·,·
COc1ccc(-c2nnc(SCc3cccc(F)c3)n2-c2ccccc2)cc1,-5.5,·,·,·,-1.5,·,·
Cc1ccccc1NC(=O)CSc1nnc(-c2cc(-c3ccccc3)n[nH]2)n1N,-1.6,·,·,·,-1.2,·,·
COC(=O)c1cnn(-c2ccccc2)c1C(OC)OC,-6.7,10.3,2.2,-1.7,-0.8,17.9*,2.3
Clc1ccc2c(N/N=C/c3cccnc3)ccnc2c1,-1.5,0.5,11.0,0.2,-5.6,-1.9,·
CCc1cc([N+](=O)[O-])cc(CC)c1N,-1.3,4.8,2.4,3.5,-2.4,-7.5,·
O=C(CSc1nc2ccccc2c(=O)n1CCCO)NCc1ccccc1,-3.2,-8.3,4.4,3.8,-1.5,0.8,·
SMILES,PRMT1 FP inh,TCR-CD3 inh,Fam108B inh,PME-1 primary,SIAE primary,PAD4 FP inh,PAD4 confirm
CNc1nc(NCc2ccccc2)c2ccccc2n1,-0.6,-5.5,-1.6,-3.1,-2.9,-0.8,·
C(=N\n1cnnc1)/c1ccc2c(c1)OCCO2,-3.2,0.5,0.1,3.2,7.7,17.9*,1.6
C[C@H]1[C@@H](OC(=O)NCc2cccc(Cl)c2)CC[C@@]23CCCN2C(=O)CCC[C@@H]13,6.1,·,·,·,3.6,·,·
O=C(OCn1ncc(Cl)c(Cl)c1=O)c1ccccc1Cl,3.7,0.3,-2.4,-0.7,3.6,27.7*,28.8*
COCCCN1C(=O)[C@H](CC(=O)NCCCN2CCCC2=O)[C@]2(C(=O)OC)CCCCC=C12,-5.1,·,·,·,-13.9,·,·
COc1ccc(/C=N/n2c(-c3cc(C)[nH]n3)n[nH]c2=S)cc1,-4.2,4.6,1.0,-1.1,9.4,2.9,·
Cc1[nH][nH]c(=O)c1C(c1ccc(-c2cccc(Cl)c2)o1)c1c(C)[nH][nH]c1=O,·,·,5.7,1.6,·,43.9*,35.5*
COc1ccc(-n2cc(C(=O)O)c3ccccc3c2=O)cc1,-3.1,2.2,0.1,0.4,7.2,-5.2,·
COCCCOc1ccnc(CS(=O)c2nc3ccccc3[nH]2)c1C (stereo not given),10.8,3.1,5.1,3.8,8.0,-4.5,·
Cc1cc(C)c(C#N)c(Sc2ccccc2N)n1,-1.2,6.4,-0.8,1.7,0.2,20.5*,52.0*
CCc1c2c(nc3ccc(OC(=O)N4CCC(N5CCCCC5)CC4)cc13)-c1cc3c(c(=O)n1C2)COC(=O)[C@]3(O)CC,0.0,0.2,-1.6,-1.5,-0.6,-10.1,·
CCCN1C(=O)c2[nH]nc(-c3ccccc3)c2C1c1ccc(C)cc1 (stereo not given),0.4,7.0,·,·,-8.3,·,·
Cc1[nH]n(-c2ccccc2)c(=O)c1C(c1cccc([N+](=O)[O-])c1)c1c(C)[nH]n(-c2ccccc2)c1=O,3.5,-4.4,9.2,3.4,11.7,30.0*,-9.2
CCCC(=O)Nc1ccc(Br)c(Cl)c1,-1.7,5.3,7.8,-0.2,0.2,15.3*,11.1
CN(C)c1ccc(-c2nc3cnccn3c2Nc2ccc3c(c2)OCCO3)cc1,4.3,-5.1,7.8,9.6,6.5,2.0,·
CC1=NN(c2ccc(C)cc2C)C(=O)C1C(c1ccccc1O)C1C(=O)N(c2ccc(C)cc2C)N=C1C (stereo not given),0.1,1.5,-2.3,-0.4,15.1,45.2*,-15.6
N#CCSCC(=O)Nc1ccc(Cl)cc1,13.8,3.9,-3.1,1.7,0.8,-2.7,·
COC(=O)c1cccc(Cn2ccc3ccc(-c4ccc5ccn(C(=O)c6ccccc6)c5c4)cc32)c1,0.9,·,·,·,-2.6,·,·
Cc1[nH]n(-c2ccccc2)c(=O)c1C(c1cccc([N+](=O)[O-])c1O)c1c(C)[nH]n(-c2ccccc2)c1=O,4.5,2.9,5.8,1.6,0.9,64.4*,-1.0
CC(=C/C(=O)O)/C=C/c1ccc(Cl)o1,10.0,7.2,6.2,3.9,-3.2,4.4,·
COc1cccc(NC(=O)C2=COCCO2)c1,1.4,-3.0,-1.3,-3.1,-1.0,-3.0,·
